Among the data in PubChem BioAssay (Tox21) are Potency values, retold here.

Values joined by “and” are separate entries in the source; they are usually repeats but may differ in a detail not shown here. Equal values may be shown once. Records with an inconclusive call do not appear. Where a call stands in place of a potency, no number is given. Some structures have more than one record in an assay (separate samples or runs), and their calls can disagree. Active and inactive are the calls of the source. Unless noted, calls follow the shape of the full dose curve.
Potency is read from the fitted curve at half-maximal effect.

The nature of the first test: Nuclear factor erythroid 2-related factor 2/antioxidant responsive element (Nrf2/ARE) small molecule agonists: qHTS cell viability counter screen in human keratinocytes (AID 1919968; active = well fitted cell-killing curve with a large enough effect in the repeat runs; also: nearly all actives have a fitted effect of over 55% in size). As to conditions: KeratinoSens HaCaT ARE cells viability, CellTiter-Fluor, 24 h; series mostly up to 92.4 µM. In a few lines:
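Fluorescence read-out from CellTiter-Fluor after 1 h at 37 C. Wells held HaCaT-derived ARE-luciferase reporter cells (1,500/well) treated 23 h with DMSO-dissolved compounds. Run in the same wells as the luciferase agonist read.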
For orientation: Quantitative high-throughput screening tests each substance at several concentrations.
As to `CCCc1c(OCCCCc2nn[nH]n2)ccc(C(C)=O)c1O`, the Potency entry was “inactive”.
Same read-out and setting: next, `CC(=O)c1ccc(O)cc1`: “inactive”; `NC(=O)c1ccccc1O`: “inactive”.
In the case of `CC(C)CC(C)CC(O)CC(C)C` (stereo unspecified), the Potency result was “inactive”.
`C[C@]12CCC(=O)C=C1CC[C@@H]1[C@@H]2C(=O)C[C@@]2(C)[C@H]1CC[C@]2(O)C(=O)CO`: the Potency entry was “inactive”.
For the compound `CC(=O)Nc1ccc(C(=O)O)cc1`, the Potency entry is “inactive”.
For `Nc1c2c(nc3ccccc13)CCCC2`, the Potency was 54.5 µM (active) and inactive.
On the same count and under the same terms, the same measure for `C[C@H]1C[C@@H]2[C@H]([C@@H](O)C[C@@]3(C)[C@H]2CC[C@]3(O)C(=O)CO)[C@@]2(C)C=CC(=O)C=C12`: “inactive”; for `C=CCNC(N)=S`: “inactive”; for `CC(=O)Nc1ccc(C(=O)CCl)cc1`: “inactive and 27.3 µM (active)”.
The same measure, in the same setting: the same measure for `CCOC(N)=O`: “inactive”; for `NC(=O)NO`: “inactive”.
As for `O=C(O)CN(CC(=O)O)CC(=O)O`, the Potency result was “inactive”.
Take `CN1C(C(=O)Nc2ccccn2)=C(O)c2ccccc2S1(=O)=O`: the Potency entry is “inactive”.
Still for that read-out and setting: next, `O=CCCCC=O`: “inactive”; `COCCc1ccc(OCC(O)CNC(C)C)cc1` (stereo unspecified): “inactive”; `CCN(CC)CCOC(=O)c1ccc(N)cc1`: “inactive”.
`CC(C)Cc1ccc(C(C)C(=O)O)cc1` (stereo unspecified): the Potency result is “inactive”.
Still for that read-out and setting: the same measure for `O=c1c(-c2ccc(O)cc2)coc2cc(O)cc(O)c12`: “inactive”; for `CCc1ccc(CCOc2ccc(CC3SC(=O)NC3=O)cc2)nc1` (stereo unspecified): “inactive”; for `Cc1nnc(NS(=O)(=O)c2ccc(N)cc2)s1`: “inactive”.

The next test in a line: Nuclear factor erythroid 2-related factor 2/antioxidant responsive element (Nrf2/ARE) small molecule agonists: luciferase reporter gene qHTS assay in human keratinocytes (AID 1919969). Also: nearly all actives have a fitted effect of over 35% in size. As to conditions: KeratinoSens HaCaT ARE-luciferase, luminescence, 24 h; series mostly up to 92.4 µM. For orientation: A reporter such as luciferase makes a cellular process visible.
Take `CC(=O)O[C@]1(C(C)=O)CC[C@H]2[C@@H]3C[C@H](C)C4=CC(=O)CC[C@]4(C)[C@H]3CC[C@@]21C`: the Potency result is “inactive”.
On to `COC(=O)c1ccc(O)cc1`, for which the Potency entry was “inactive”.
The same measure, in the same setting: next, `CC(=O)CC(C)(C)O`: “inactive”; `O=c1[nH]cc(F)c(=O)[nH]1`: “inactive”; `COc1ccc(Cl)cc1C(=O)NCCc1ccc(S(=O)(=O)NC(=O)NC2CCCCC2)cc1`: “inactive”.
On the same count and under the same terms, the same measure for `CC(=O)OC/C=C(C)/C=C/C=C(C)/C=C/C1=C(C)CCCC1(C)C`: 66.9 µM (active) and 54.5 µM (active) and 29.8 µM (active); for `CCCCCCCCCCN`: “inactive”; for `C[C@H]1C[C@H]2[C@@H]3CCC4=CC(=O)C=C[C@]4(C)[C@@]3(F)[C@@H](O)C[C@]2(C)[C@@]1(O)C(=O)CO`: “inactive”.
As to `CCCCN(CCCC)CCCC`, the Potency result was “inactive”.
Same read-out and setting: the same measure for `CCCCCCC(C)O` (stereo unspecified): “inactive”; for `O=[Se](O)O`: “inactive and 5.23 µM (active)”; for `Cc1ccc(S(=O)(=O)NCl)cc1`: “inactive”.
Same read-out and setting: the same measure for `CC(=O)O[C@]1(C(C)=O)CC[C@H]2[C@@H]3C=C(Cl)C4=CC(=O)CC[C@]4(C)[C@H]3CC[C@@]21C`: 68.5 µM (active) and inactive; for `CCC(C)C=O` (stereo unspecified): “inactive”; for `CC1(C)S[C@@H]2[C@H](NC(=O)[C@H](N)c3ccccc3)C(=O)N2[C@H]1C(=O)O`: “inactive”.
On to `CC(C)[N+](C)(CCOC(=O)C1c2ccccc2Oc2ccccc21)C(C)C`, for which the Potency result was “inactive”.
Still for that read-out and setting: next, `CC(C)(C)NC(=O)[C@H]1CC[C@H]2[C@@H]3CC[C@H]4NC(=O)C=C[C@]4(C)[C@H]3CC[C@]12C`: “inactive”; `Cn1c(=O)c2[nH]cnc2n(C)c1=O`: “inactive”; `CCCCC/C=C\C/C=C\CCCCCCCC(=O)O`: 60.1 µM (active) and 68.6 µM (active).
Consider `CCCc1c(OCCCCc2nn[nH]n2)ccc(C(C)=O)c1O`, for which the Potency entry is “inactive”.
Same read-out and setting: the same measure for `CC(=O)c1ccc(O)cc1`: “inactive”; for `NC(=O)c1ccccc1O`: “inactive”.
For the compound `CC(C)CC(C)CC(O)CC(C)C` (stereo unspecified), the Potency result is “inactive”.
For `C[C@]12CCC(=O)C=C1CC[C@@H]1[C@@H]2C(=O)C[C@@]2(C)[C@H]1CC[C@]2(O)C(=O)CO`, the Potency entry is “inactive”.
Same read-out and setting: the same measure for `CC(=O)Nc1ccc(C(=O)O)cc1`: “inactive”.
Still for that read-out and setting: next, `Nc1c2c(nc3ccccc13)CCCC2`: 48.6 µM (active) and inactive.
On the same count and under the same terms, the same measure for `C[C@H]1C[C@@H]2[C@H]([C@@H](O)C[C@@]3(C)[C@H]2CC[C@]3(O)C(=O)CO)[C@@]2(C)C=CC(=O)C=C12`: “inactive”; for `C=CCNC(N)=S`: “inactive”.
Turning to `CC(=O)Nc1ccc(C(=O)CCl)cc1`, the Potency is 54.8 µM (active) and 9.69 µM (active).
On the same count and under the same terms, next, `CCOC(N)=O`: “inactive”; `NC(=O)NO`: “inactive”.
For `O=C(O)CN(CC(=O)O)CC(=O)O`, the Potency result was “inactive”.
Same read-out and setting: next, `CN1C(C(=O)Nc2ccccn2)=C(O)c2ccccc2S1(=O)=O`: “inactive”; `O=CCCCC=O`: 52.5 µM (active) and inactive; `COCCc1ccc(OCC(O)CNC(C)C)cc1` (stereo unspecified): “inactive”.
Still for that read-out and setting: next, `CCN(CC)CCOC(=O)c1ccc(N)cc1`: “inactive”.
Same read-out and setting: next, `CC(C)Cc1ccc(C(C)C(=O)O)cc1` (stereo unspecified): “inactive”; `O=c1c(-c2ccc(O)cc2)coc2cc(O)cc(O)c12`: “inactive and 15 µM (active)”.
Take `CCc1ccc(CCOc2ccc(CC3SC(=O)NC3=O)cc2)nc1` (stereo unspecified): the Potency was 27.3 µM (active) and inactive.
Still for that read-out and setting: the same measure for `Cc1nnc(NS(=O)(=O)c2ccc(N)cc2)s1`: “inactive”.
